# aSyn rescue: qHTS of alpha-syn Inhibitors; Yeast expressing alpha-synuclein, growth rescue, BacTiter-Glo, 24 h; Potency, µM (doses to about 46.1 µM), inactives show at the highest dose growth rescue (activation), usual class: activators; actives 0.14% (n = 370,000); AID 652106, 2013; note: % of control where 0% means no effect; nearly all actives have a fitted effect of over 65% in size
#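 Readout is rescue of growth in alpha-synuclein-expressing yeast, so inhibitors of toxicity appear as activators. Growth after 24 hr at 30 deg C in galactose medium is quantified by luminescence.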
# FUS yeast rescue: qHTS for Suppressors of FUS Proteinopathy: Primary screen using FUS-linked yeast assay; S. cerevisiae FUS-expressing, growth rescue, OD600, 24 h; AID 1347120, 2019; actives 0.24% (n = 390,000); Potency, µM (highest dose often 76.6 µM), hits mostly activators;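 note: plate controls were DMSO vehicle for no effect and reference control for full effect; nearly all actives have a fitted effect of over 55% in size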
#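 Restored growth of FUS-toxic S. cerevisiae, read as 600 nm absorbance after 24 h at 30C in galactose medium (starting OD 0.005). Controls CP55940 and DMSO.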
# TDP-43 yeast inh: qHTS of TDP-43 Inhibitors; actives 1.8% (n = 410,000); Potency, µM (highest dose often 46.1 µM), inactives show top-dose growth rescue (activation), hits mostly activators; AID 652104, 2013; TDP-43 expressing yeast growth rescue, BacTiter-Glo, 24 h; note: % of control where 0% means no effect; nearly all actives have a fitted effect of over 50% in size
#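 Luminescence from BacTiter-Glo reports growth of TDP-43-expressing yeast after 24 hr at 30 deg C with compound. Cells were raffinose-pregrown to mid-log, then seeded in galactose medium at OD600=0.02.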
# Abeta rescue: qHTS for compounds that reverse cellular toxicity of Amyloid beta (A-beta) peptide in yeast: Primary Screen; Potency, µM (series often up to 46.1 µM), actives largely listed as activators; yeast expressing A-beta42, growth rescue, OD600, 48 h; response scale: 0% DMSO, 100% iron-clioquinol control; actives 0.063% (n = 410,000); note: nearly all actives have a fitted effect of over 55% in size
#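 Yeast A-beta toxicity model in growth medium with pinned compounds, 48 h at 30 C; growth read as absorbance at 600 nm. Normalized to FeCl3/clioquinol equimolar mix (positive) and DMSO (negative).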
# The depositor's hits bear a star; i = inactive; ? = inconclusive; · = no result given; [ ] = remark or other dose. Rows were chosen to be rich in hits. Some 2.1% of all compounds tested hit in one or more screens of this group. Calls come from the whole dose curve; as a rule, active = well fitted curve in the direction sought with a large enough effect; inconclusive = small, poorly fitted or top-dose-only effect, or another doubt; inactive = no such curve, though single readings can be large; an effect the other way counts as inactive or inconclusive. Potency is the fitted concentration of half-maximal effect.
SMILES,aSyn rescue,FUS yeast rescue,TDP-43 yeast inh,Abeta rescue
CC(C)c1ccccc1NC(=O)C(Cc1c[nH]c2ccccc12)NC(=O)OC(C)(C)C (stereo not drawn),·,i,-5%,i
CC1(C(=O)NCc2ccc3c(c2)OCO3)CCN1C(=O)C1(c2ccc(Cl)cc2)CC1 (stereo not drawn),8%,i,25µM*,i
COc1ccc(C)cc1NC(=O)CCNC(=O)Cn1ccc2ccccc2c1=O,-5%,i,-16%,i
CCOC(=O)CSc1nc(-c2cccs2)nc2c1c(=O)n(C)c(=O)n2C,0%,i,8%,i
O=C(c1cccc(S(=O)(=O)N2CCCCC2)c1)N1CCc2ccccc21,4%,2.8µM*,-7%,i
Cc1ccc(Cl)cc1-n1c(CCC(=O)O)ccc1-c1cccs1,·,i,13µM*,i
CC1(C)NC(=O)N(CCCOc2ccc(Br)cc2Cl)C1=O,-4%,?,5%,i
CCC(=O)Nc1cccc(-c2cn3ccsc3n2)c1,2%,i,12%,i
CCOC(=O)C1=C(O)c2ccccc2C(=O)/C1=C\c1ccc(C)cc1,-76%,·,3.2µM*,i
COc1ccc(OC)c(CCNC(=O)Cn2ccc3cc(S(=O)(=O)N4CCCCC4)ccc32)c1,·,35µM*,-2%,i
O=C(COc1ccccc1)Nc1ccccc1C(=O)NCc1ccco1,1%,i,20µM*,i
Nc1ncnc2oc(-c3ccco3)c(-c3ccco3)c12,13µM*,i,-17%,i
Cc1cccc(/C(N)=N/OC(=O)c2ccco2)c1,-38%,i,22µM*,i
CCOc1ccc(C2C=C(c3ccccc3)Nc3nnnn32)cc1 (stereo not drawn),-4%,i,1%,i
CC(=O)N1CCc2c(sc3c2c(=O)n(CCc2ccccc2)c(=O)n3Cc2ccccc2C)C1,·,?,35µM*,i
COC(=O)c1ccc(CSc2nnc(Nc3ccccc3OC)s2)o1,-8%,i,18µM*,i
Cc1cscc1-c1ccc(C(=O)Nc2c(C)cccc2C)o1,29%,i,14µM*,i
COc1ccc([C@H]2C[C@H](O)[C@@H](n3cc(C4CC4)nn3)CN2C(=O)C2CCCCC2)cc1,0%,i,10%,i
Cc1ccc(-c2noc(-c3ccc(N4CCCC4)c([N+](=O)[O-])c3)n2)cc1,·,i,-3%,i
CCCCCCCCN1C(=O)[C@H](CC(=O)NCCC(C)C)C[C@@]2(C(=O)OCC)CCCC=C12,-1%,?,-12%,i
COc1ccc(Cc2c(-c3ccccc3)nc3ccc(Cl)cn23)c(C)c1,5%,i,0%,i
COc1ccccc1NC(=S)N(Cc1ccccc1)Cc1ccccn1,4%,i,22µM*,?
CC(C)(C)c1ccc(C(=O)Nc2cccnc2)cc1,-4%,i,14µM*,i
COc1ccc2sc(N(Cc3cccnc3)C(=O)C3CCCCC3)nc2c1,·,?,?,i
COc1ccc(C2=CC(=O)C[C@H](c3ccc(F)cc3)C2)cc1F,8%,?,22µM*,i
SMILES,aSyn rescue,FUS yeast rescue,TDP-43 yeast inh,Abeta rescue
O=C(c1ccc(N2C(=O)c3ccccc3C2=O)cc1)N1CCN(S(=O)(=O)c2ccccc2F)CC1,3%,28µM*,?,i
Clc1ccc(-c2csc(N/N=C/c3cccnc3)n2)c(Cl)c1,-1%,?,13µM*,i
N/C(=N\OC(=O)c1ccc2ccccc2c1)c1ccccn1,-7%,i,-13%[0.397 µM],i
COc1ccc(Nc2nc(N3CCOCC3)nc(N3CCOCC3)n2)cc1Cl,4%,i,16µM*,i
NNC(=O)c1ccc(COc2ccc3ccccc3c2)cc1,-7%,i,16µM*,i
CC1(C(=O)NS(=O)(=O)c2cccc(Cl)c2)CCN1C(=O)C1(c2ccc(Cl)cc2)CCC1 (stereo not drawn),-24%,i,?,i
CCc1noc(C)c1C(=O)N1CC(C)SC1=Nc1ccc(Cl)cc1 (stereo not drawn),6%,·,16%,i
O=C(CCn1c(=O)c2cccn2c2cccnc21)N1CCN(c2ccc(F)cc2)CC1,·,i,13µM*,i
Cc1[nH]c2ccccc2c1C(=O)CNc1ccc(Br)cc1,-11%,·,·,·
Cn1c(=O)c2c(nc(Oc3cccc(Br)c3)n2C)n(C)c1=O,5%,i,13µM*,?
CCc1cccc(NC(=O)c2cccc3c2C(=O)N(CC2CCCO2)C3)c1 (stereo not drawn),-15%,i,18µM*,i
CN(C(=O)c1ccccc1OCc1ccc(Cl)cc1)c1ccccc1,1%,i,-5%,i
C=CCn1c(-c2csc3ccccc23)n[nH]c1=S,0%,i,19%,i
COc1ccc(OCC(=O)O/N=C(\N)c2ccc(OC)cc2)cc1,1%,i,2%,i
COc1ccc2sc(-c3ccc(N(C)C)cc3)c(C#CC(C)(C)O)c2c1,-1%,i,-4%,i
COc1ccc(C(=O)CSc2nc3ccccc3n2CC(=O)NC(C)(C)C)cc1,14µM*,i,0%,i
Cc1ccc(C)c(N2CCN(S(=O)(=O)c3cc(C(=O)Nc4ccccc4C(F)(F)F)ccc3F)CC2)c1,·,i,?,4µM*
CC(/C=N/n1c(-c2ccccn2)n[nH]c1=S)=C\c1ccccc1,-1%,i,9%,i
CC(=O)c1ccc(NC(=O)Cn2nc(N3CCN(c4ccccc4)CC3)ccc2=O)cc1,·,i,0%,i
COc1ccc(OCCCC(=O)Nc2nc(-c3ccccn3)cs2)cc1,2%,i,11µM*,?
CN(C)c1ccc(C(CNC(=O)c2ccccc2)c2c[nH]c3ccccc23)cc1 (stereo not drawn),-1%,11µM*,3%,i
CC1(C(=O)NCc2ccc(F)c(F)c2)Cc2c(-c3cccc(C(F)(F)F)c3)ccnc2O1 (stereo not drawn),?,i,0%,i
Cc1cccc(-c2nc(C)c(CCNC(=O)C(=O)Nc3c(C)cc(C)cc3C)s2)c1,6%,i,13%,i
CS(=O)(=O)CCC(C(=O)OCc1ccc(Cl)cc1)N1C(=O)c2ccccc2C1=O (stereo not drawn),7%,·,11%,i
O=C(CCc1ccccc1)NNC(=O)c1cc(Cl)ccc1O,4%,i,-11%[1.82 µM],i

# Bioassay records from PubChem.
